Source: PubChem BioAssay (The Scripps Research Institute Molecular Screening Center)
S1P1 agonist: S1P1 (human) receptor agonism | S1P1 agonist cell-based reporter assay | activation, % at 4.5 µM | actives 1.5% (n = 16,000) | AID 1044; in the data active = activation above about 80%
Target sequence (P21453 whole entry, looked up): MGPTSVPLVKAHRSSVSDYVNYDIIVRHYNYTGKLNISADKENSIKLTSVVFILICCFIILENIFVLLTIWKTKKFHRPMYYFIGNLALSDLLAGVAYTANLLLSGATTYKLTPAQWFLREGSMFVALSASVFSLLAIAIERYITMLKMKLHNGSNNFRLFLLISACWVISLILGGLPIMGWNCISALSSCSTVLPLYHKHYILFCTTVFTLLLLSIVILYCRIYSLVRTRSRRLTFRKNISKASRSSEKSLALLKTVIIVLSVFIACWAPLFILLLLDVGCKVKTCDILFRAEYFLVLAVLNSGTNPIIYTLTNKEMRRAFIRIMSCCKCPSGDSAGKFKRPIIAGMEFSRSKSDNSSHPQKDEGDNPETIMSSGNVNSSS
rat GALR2 agon: activates the rat galanin receptor 2 | actives 0.5% (n = 16,000) | cell-based GALR2 agonist screen | activation, % at 10 µM | AID 833 | O08726; in the data active = activation above about 15%
OPRK1 antag MB: antagonists of human kappa opioid receptor OPRK1, Maybridge library; P41145; OPRK1 cells, antagonist mode, fluorescence readout; inhibition, % at 9 µM; actives 0.4% (n = 16,000); AID 652031; in the data active = inhibition above about 50%
TLR4 MyD88 blk: TLR4-MyD88 interaction inhibition; O00206; inhibition, % at 10 µM; AID 811; Cell-based TLR4-MyD88 binding inhibition assay; actives 0.06% (n = 16,000); in the data active = inhibition above about 45%
The depositor's hits bear a star; x = not tested or not shown. Compounds with a hit are over-represented: about 2.6% of the library has one in this group of screens.

SMILES	S1P1 agonist	rat GALR2 agon	OPRK1 antag MB	TLR4 MyD88 blk
CCOC(=O)N1CCC(NS(=O)(=O)c2c(C)noc2C)CC1	1	-4	6	9
O=C1c2ccc(Cl)c3c(N4CCSCC4)ccc(c23)C(=O)N1c1ccccc1	9	-3	58*	12
FC(F)(F)c1cc(N=NN2CCOCC2)cc(C(F)(F)F)c1	-17	-11	-5	4
N#C/C(=N\Nc1ccc(OC(F)(F)F)cc1)C(=O)c1ccsc1	107*	-10	-1	-2
OC[C@@H](O)[C@H](O)[C@H](O)[C@@H](O)C(SCc1ccccc1)SCc1ccccc1	103*	-6	4	11
O=C(Nc1ccc(S(=O)(=O)Nc2cccc(C(F)(F)F)c2)cc1)c1cccs1	7	-4	12	5
c1csc(-c2noc(-c3ccno3)n2)c1	6	-7	-3	2
Cc1cc(C(=O)Nc2ccc(N3CCOCC3)cc2)nn1C	1	-2	-5	-2
CCOC(=O)C1CCN(Cc2cccc(NC(=O)c3cccs3)c2)CC1	1	-1	50*	-3
O=C(NNC(=S)Nc1cccc(C(F)(F)F)c1)c1cccnc1	-22	0	8	-1
COc1ccccc1C1CCN(c2ccc(CO)cc2[N+](=O)[O-])CC1	92*	-9	-10	-6
N#Cc1c2ccccc2cn1Cc1cccc(Cl)c1	93*	-7	5	x
O=C1C=C(NCCSCc2cccc(C(F)(F)F)c2)CC(c2ccc(Cl)cc2)C1 (stereo not drawn)	-2	-4	13	-5
C=C(c1ccccc1O)n1ccnc1	-8	-7	-4	-7
O=c1[nH]c2ccccc2nc1-c1c[nH]c2ccccc12	-88	82*	-113	-226
FC(F)(F)c1ccc(-n2ccnc2)nc1	-4	-3	-7	5
COc1ccc(/C=C/c2nc3ccccc3s2)cc1OC	85*	-3	14	0
CSc1ccc(/C=C/c2onc(C)c2[N+](=O)[O-])s1	40	-15	106*	19
COc1cc(C(=O)NC(=S)Nc2nc(-c3ccc(F)cc3)cs2)cc(OC)c1OC	-9	3	13	-3
CN(CCc1ccccn1)C(=O)c1nccnc1C(=O)O	94*	-5	6	14
COc1ccc(N=Nc2cc(C)c(O)c(CN3CCCCC3)c2)cc1	101*	-6	24	9
O=C1CN(c2ccccc2)C(=O)N1c1ccccc1	-3	-5	-9	5
CCOC(=O)Cn1c(=O)c2ccsc2c2c(C#N)c(SC)sc21	-15	139*	0	4
CN(C)c1cc(NC(=O)Nc2ccccc2)c2ccccc2n1	-1	-5	57*	0
CCOC(=O)CSc1sc(C(=O)OCC)c(-c2cccs2)c1C#N	-17	2	27	-9
Cc1c(C)c(C)c(C(=O)c2ccccc2C(=O)NN)c(C)c1C	81*	-7	-16	-7
Cc1c(-c2ccccc2)sc(/N=C/c2cc(Cl)cc(Cl)c2O)c1C#N	10	6	-1	-1
O=C(Nc1ccc(-c2nc3ccccc3s2)cc1)Nc1cc(F)cc2c1OCOC2	-17	33*	-39	-48
